The record followed here is PubChem BioAssay (Tox21).

Each structure is given as a SMILES string. Several values for one entry are separate records, joined by “and”; a condition that tells them apart may be missing. Equal entries are not always repeated. Unmarked numbers belong to inactive results. Results filed as inconclusive are left out. Activity calls are given as the source filed them. Unless noted, calls come from the whole dose curve; as a rule, active = well fitted curve in the direction sought with a large enough effect in the repeat runs; inconclusive = weak or mixed curves; inactive = no such curve, though single readings can be large; an effect the other way counts as inactive or inconclusive.

A short description of experiment [1]: A CellTox Green Cytotoxicity Assay to monitor cytotoxicity in HEK293 cells - 32 hour (AID 1224881). Note: nearly all actives have a fitted effect of over 40% in size. Note: potency is the fitted concentration of half-maximal effect. The gist of the method: (§1)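 Real-time, in one plate: 600 HEK293 cells/well with dead-cell DNA dye, pinned compound after 5 h, 37 C incubation over 40 h; viable cells give no appreciable fluorescence.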
Experiment [2] is described as follows: A CellTox Green Cytotoxicity Assay to monitor cytotoxicity in HepG2 cells - 0 hour (AID 1224882). Note: nearly all actives have a fitted effect of over 35% in size. The gist of the method:
(§2)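 Cytotoxicity was tracked as dead-cell DNA fluorescence in HepG2 cells treated with test compounds at 37 C; each time-point value comes from one kinetic series spanning 0, 8, 16, 24, 32 and 40 h.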

Experiment [3] in a line: A CellTox Green Cytotoxicity Assay to monitor cytotoxicity in HepG2 cells - 32 hour (AID 1224883). Note: nearly all actives have a fitted effect of over 50% in size. Note: potency is the fitted concentration of half-maximal effect. Put shortly:
as §2

The nature of experiment [4]: A CellTox Green Cytotoxicity Assay to monitor cytotoxicity in HEK293 cells - 8 hour (AID 1224884). Note: nearly all actives have a fitted effect of over 35% in size. Note: potency is the fitted concentration of half-maximal effect. Put shortly:
as §1

A short description of experiment [5]: qHTS RealTime-Glo MT Cell Viability Assay in HepG2 cells - 16 hour (AID 1224885). Note: nearly all actives have a fitted effect of over 50% in size. Note: potency is the fitted concentration of half-maximal effect. Put shortly: (§3)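 Viability was tracked continuously by NanoLuc luminescence from prosubstrate reduced by living HepG2 cells, at successive time points over 40 h of compound exposure. Cells with reagent were preincubated 5 h at 37 °C before compound addition.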
On the technique in general: qHTS replaces the single test concentration by a dilution series.

The nature of experiment [6]: qHTS RealTime-Glo MT Cell Viability Assay in HEK293 cells - 24 hour (AID 1224886). Note: top concentration of the series differs between compounds; nearly all actives have a fitted effect of over 50% in size. The gist of the method: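 Viability tracked continuously by luminescence as live cells reduce a prosubstrate for NanoLuc; HEK293 cells preincubated 5 h, compound-treated at 37 C, and read at 0, 8, 16, 24, 32 and 40 h.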
A short description of experiment [7]: qHTS RealTime-Glo MT Cell Viability Assay in HEK293 cells - 8 hour (AID 1224887). Note: nearly all actives have a fitted effect of over 50% in size. Note: potency is the fitted concentration of half-maximal effect. The gist of the method:
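Kinetic, non-lysing viability readout. Seed HEK293 (600/well) with reagent, incubate 5 h at 37 C/5% CO2, pin 23 nL compound in DMSO, incubate at 37 C, read luminescence at 0, 8, 16, 24, 32, 40 h.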

Experiment [8] in a line: A CellTox Green Cytotoxicity Assay to monitor cytotoxicity in HEK293 cells - 16 hour (AID 1224888). Note: nearly all actives have a fitted effect of over 35% in size. Note: potency is the fitted concentration of half-maximal effect. The gist of the method:
as §1

The nature of experiment [9]: qHTS RealTime-Glo MT Cell Viability Assay in HepG2 cells - 0 hour (AID 1224889). Note: nearly all actives have a fitted effect of over 50% in size. The gist of the method:
as §3

Experiment [10] can be described thus: A CellTox Green Cytotoxicity Assay to monitor cytotoxicity in HepG2 cells - 8 hour (AID 1224890). Note: nearly all actives have a fitted effect of over 45% in size. Note: potency is the fitted concentration of half-maximal effect. Put shortly: as §2
A short description of experiment [11]: qHTS assay to identify small molecule antagonists of the estrogen receptor alpha (ER-alpha) signaling pathway using the BG1 cell line in the presence of 0.1 nM 17-beta-estradiol - cell viability counter screen (AID 1259241). Note: nearly all actives have a fitted effect of over 40% in size. The gist of the method:
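Following 5 days in phenol red-free medium with charcoal-stripped serum, VM7Luc4E2 cells received test compounds alongside 0.1 nM 17beta-estradiol (final) at 37C for 22 hr. Live cells were then quantified via protease-substrate fluorescence.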

A short description of experiment [12]: qHTS assay to identify small molecule antagonists of the androgen receptor (AR) signaling pathway using the MDA cell line in the presence of 0.5 nM R1881 - cell viability counter screen (AID 1259242). Note: nearly all actives have a fitted effect of over 45% in size. Note: potency is the fitted concentration of half-maximal effect. The gist of the method:
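Cells seeded at 3,000/well and allowed 5 hr at 37C, 0% CO2 before compound transfer and R1881 (0.5 nM final) addition; 16 hr later, live-cell protease fluorescence indicated cytotoxicity.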

Experiment [13] in a line: qHTS assay to identify small molecule HDAC inhibitors (AID 1259364).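 Note: wild-type HCT-116 cells with endogenous class I/II HDAC activity; top concentration of the series differs between compounds; nearly all actives have a fitted effect of over 45% in size.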 The gist of the method:
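HCT-116 wt cells, 1,500/well, overnight attach. Compounds (DMSO) 2 h, 37 °C. HDAC-Glo I/II, 30 min RT. Luminescence.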

Experiment [14] is described as follows: qHTS assay to identify small molecule HDAC inhibitors - cell viability counter screen (AID 1259365). The gist of the method: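 HCT-116 wild-type, overnight attachment; 2hr drug exposure, 37C; CellTiter-Glo luminescent ATP readout after 30min RT.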
Experiment [15] in a line: qHTS assay to identify small molecule agonists of the sonic hedgehog signaling (Shh) pathway (AID 1259368; calls by dose curve; note: nearly all actives have a fitted effect of over 15% in size; note: potency is the fitted concentration of half-maximal effect). The gist of the method: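 Following a 24 hr incubation with DMSO-dissolved compounds at 37 C, 5% CO2, Gli1-Luc NIH/3T3-derived cells received luciferase reagent for 30 min at room temperature prior to luminescence measurement.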
For experiment [16], the target named is Estrogen receptor (Homo sapiens) (UniProt P03372). Nature of the experiment: qHTS assay to identify small molecule antagonists of the estrogen receptor alpha (ER-alpha) signaling pathway using the BG1 cell line in the presence of 0.1 nM 17-beta-estradiol (AID 1259244). Note: nearly all actives have a fitted effect of over 50% in size. The gist of the method: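 Luciferase signal from VM7Luc4E2 ERE-reporter cells, co-dosed with test compound and 0.1 nM final 17beta-estradiol for 22 h, read with ONE-Glo.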
Sequence of Estrogen receptor (Homo sapiens) (P03372 whole entry, looked up): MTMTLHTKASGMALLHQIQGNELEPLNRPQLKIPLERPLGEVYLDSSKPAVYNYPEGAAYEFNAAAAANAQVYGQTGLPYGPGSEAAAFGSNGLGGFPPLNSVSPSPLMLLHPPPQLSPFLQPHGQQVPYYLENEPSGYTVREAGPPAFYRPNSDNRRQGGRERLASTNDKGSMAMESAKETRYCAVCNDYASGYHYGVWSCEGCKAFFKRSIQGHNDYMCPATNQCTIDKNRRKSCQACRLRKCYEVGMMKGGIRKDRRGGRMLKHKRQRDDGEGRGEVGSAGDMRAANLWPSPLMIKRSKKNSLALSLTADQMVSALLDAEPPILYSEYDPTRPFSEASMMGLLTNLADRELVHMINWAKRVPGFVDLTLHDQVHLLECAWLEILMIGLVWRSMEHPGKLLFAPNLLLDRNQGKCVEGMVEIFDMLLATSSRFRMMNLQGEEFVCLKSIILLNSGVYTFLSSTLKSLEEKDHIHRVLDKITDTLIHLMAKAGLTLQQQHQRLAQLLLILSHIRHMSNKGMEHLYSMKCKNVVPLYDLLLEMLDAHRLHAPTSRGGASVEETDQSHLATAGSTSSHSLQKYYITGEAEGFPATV

Experiment [17] in a line: qHTS assay to identify small molecule agonists of the sonic hedgehog signaling (Shh) pathway - cell viability counter screen (AID 1259366). Note: nearly all actives have a fitted effect of over 50% in size. Put shortly: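 Compounds in DMSO were pin-transferred onto 3T3 Gli1-Luc cells that had settled 4hr; plates then stood 24hr at 37C and 5% CO2. One hour before the end, CellTiter-Fluor was added and fluorescence recorded.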
The nature of experiment [18]: qHTS assay to identify small molecule antagonists of the sonic hedgehog signaling (Shh) pathway - cell viability counter screen (AID 1259367). Note: nearly all actives have a fitted effect of over 55% in size. The gist of the method:
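Tox21 library chemicals were tested on a Gli1-Luc NIH/3T3 clone (2,000 cells/well) stimulated by conditioned medium; viability was quantified as fluorescence from CellTiter-Fluor reagent added at 23 hr.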

Experiment [19] in a line: qHTS assay to identify small molecule phospholipidosis (PLD) inducers (AID 1259344; active = well fitted curve in the direction sought with a large enough effect; an effect the other way counts as inactive or inconclusive). Put shortly: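 Image-based: LipidTOX Red pit count/intensity per well and per cell; HepG2, 24 h compound at 37 C, PFA fixation, Hoechst counterstain.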

With `CC(=O)[O-].CC(=O)[O-].[Co+2]`, the Potency entry in [1], in experiment [2], in experiment [3], in experiment [4], in [5] and in experiment [6] was “inactive” in each case. Further, the Potency result in experiment [7], in [8], in experiment [9], in [10], in [11] and in experiment [12] was “inactive” each time. The Potency result in experiment [13] and in experiment [14] was “inactive” in each case. In addition, the Potency in experiment [15] is 54.5 µM (active).
As for `Oc1ccc(Cl)c(Cl)c1`, the Potency result in experiment [1], in experiment [2], in [3], in experiment [4], in experiment [5] and in experiment [7] was “inactive” throughout. Besides, the Potency result in [8], in experiment [9], in experiment [10], in [11], in experiment [12] and in [16] was “inactive” each time. The Potency entry in [13], in [14], in experiment [17], in experiment [18] and in experiment [15] was “inactive” each time.
`CC(C)Br`: the Potency entry in [1], in experiment [2], in [3], in [4], in experiment [5] and in experiment [6] was “inactive” in each case. For the same compound, the Potency entry in experiment [8], in experiment [10], in [11], in experiment [12], in experiment [16] and in [13] was “inactive” throughout. In addition, the Potency entry in [14], in [18] and in [15] was “inactive” throughout.
In the case of `ClC1=C(Cl)[C@]2(Cl)[C@H]3[C@H]([C@@H]4C=C[C@H]3C4)[C@@]1(Cl)C2(Cl)Cl`, the Potency is 54.9 µM (active) and 49 µM (active) in experiment [1]; 54.9 µM (active) in experiment [3]; 54.9 µM (active) in [4]; 49 µM (active) in experiment [5]; 43.6 µM (active) and 38.9 µM (active) in experiment [7]; 54.9 µM (active) and 49 µM (active) in [8]. Also, the Potency in experiment [10] is 54.9 µM (active). The Potency result in experiment [2], in experiment [9], in [11], in [12], in experiment [16] and in [14] was “inactive” in each case. The Potency entry in experiment [17], in experiment [18] and in experiment [15] was “inactive” in each case.
Consider `COP(=S)(OC)Oc1nc(Cl)c(Cl)cc1Cl`, for which the Potency entry in experiment [1], in experiment [2], in [3], in experiment [4], in [5] and in experiment [6] was “inactive” throughout. Further, the Potency result in [8], in [9], in [10], in [11], in experiment [12] and in experiment [16] was “inactive” throughout. The Potency result in [13], in [17], in [18] and in experiment [15] was “inactive” throughout.
Take `CN(C)CCc1c[nH]c2ccccc12`: the Potency entry in [1], in experiment [2], in experiment [3], in experiment [4], in experiment [5] and in [6] was “inactive” in each case. Further, the Potency result in [7], in experiment [9], in experiment [10], in [11], in [12] and in [13] was “inactive” in each case. The Potency entry in experiment [15] is “inactive”. In addition, the outcome in experiment [19] was inactive.
As to `CSC1=N[C@@](C)(c2ccccc2)C(=O)N1Nc1ccccc1`, the Potency entry in experiment [1], in [2], in experiment [3], in experiment [4], in experiment [5] and in experiment [6] was “inactive” throughout. The Potency entry in experiment [7], in experiment [9], in experiment [10], in experiment [13], in experiment [14] and in experiment [17] was “inactive” each time. The Potency entry in [18] and in experiment [15] was “inactive” throughout. In addition, the Potency in experiment [12] was 27.3 µM (active).
Regarding `CCOP(=O)(OCC)Oc1cc(C)nc(C(C)C)n1`, the Potency result in experiment [1], in experiment [2], in experiment [3], in experiment [4], in experiment [5] and in experiment [7] was “inactive” in each case. The Potency result in experiment [8], in [9], in experiment [10], in experiment [11], in experiment [12] and in experiment [13] was “inactive” in each case. Also, the Potency entry in [14], in [17], in experiment [18] and in [15] was “inactive” in each case.
